About 1,200 (0.39%) of roughly 310,000 compounds were called active. How the calls were made is not given here. Not all results are given here. Entries with a potency or affinity are not part of this list.
What follows are molecules tested against Large T antigen (Simian virus 40) (UniProt P03070) (assay: TAg ATPase/helicase activity blockers – biochemical (AID 1903)). Details: SV40 large T antigen ATPase/helicase inhibition assay; at 20 µM; stronger effect = higher value.
Chain of Large T antigen (Simian virus 40) (P03070 whole entry, looked up): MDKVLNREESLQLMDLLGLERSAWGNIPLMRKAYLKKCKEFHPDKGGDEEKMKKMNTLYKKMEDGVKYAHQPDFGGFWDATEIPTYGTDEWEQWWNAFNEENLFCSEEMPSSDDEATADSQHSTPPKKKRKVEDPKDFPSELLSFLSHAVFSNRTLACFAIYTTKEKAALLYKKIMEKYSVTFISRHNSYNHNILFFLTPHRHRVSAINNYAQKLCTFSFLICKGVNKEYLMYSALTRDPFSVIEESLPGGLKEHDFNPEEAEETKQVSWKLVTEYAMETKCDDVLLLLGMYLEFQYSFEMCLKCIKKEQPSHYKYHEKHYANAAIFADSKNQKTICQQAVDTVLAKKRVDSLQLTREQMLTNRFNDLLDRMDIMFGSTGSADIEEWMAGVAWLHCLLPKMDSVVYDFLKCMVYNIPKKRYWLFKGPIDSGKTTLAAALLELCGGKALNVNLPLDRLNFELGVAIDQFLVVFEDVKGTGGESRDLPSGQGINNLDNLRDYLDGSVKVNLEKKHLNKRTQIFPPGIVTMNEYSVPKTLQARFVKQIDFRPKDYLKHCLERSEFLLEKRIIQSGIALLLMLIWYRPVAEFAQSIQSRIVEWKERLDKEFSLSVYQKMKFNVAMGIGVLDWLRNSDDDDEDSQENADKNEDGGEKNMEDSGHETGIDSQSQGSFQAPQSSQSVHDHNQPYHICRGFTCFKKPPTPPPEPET
With `CCc1noc(C)c1C(=O)Oc1ccc(N(C)S(=O)(=O)c2ccccc2)cc1` the inhibition was 12.4% (inactive).
In the case of `Cc1nn(-c2ccccc2)c(Cl)c1/C=N/NC(=O)c1ccnn1C`, the inhibition is reported as 19.3% (inactive).
With `O=C(O)c1ccc(/C=N/Nc2ccc(F)cc2F)cc1` the inhibition was 9.08% (inactive).
For `COc1cccc(CC(NC(C)=O)C(=O)NC2CCN(S(=O)(=O)c3ccc(NC(C)=O)cc3)CC2)c1` (stereo not given), the inhibition was 12.6% (inactive).
For `COc1ccc(OC)c(N(CC(=O)NCc2ccccn2)S(C)(=O)=O)c1`, the inhibition was 5.82% (inactive).
With `COc1ccc(/C=N/NC(=O)c2ccccc2OC)cc1COc1ccc(C)cc1` the inhibition was 1.22% (inactive).
In the case of `O=C(c1ccc2c(c1)OCO2)N(c1ccc(F)cc1)C1C=CS(=O)(=O)C1` (stereo not given), the inhibition is reported as -0.44% (inactive).
With `CCOc1cc(/C=C/c2ccc3cccc([N+](=O)[O-])c3n2)ccc1O` the inhibition was 3.61% (inactive).
`CCOc1cc(/C=C/c2cc(C(=O)O)c3ccccc3n2)ccc1O` was tested, and the inhibition was 31% (inactive).
In the case of `COc1ccc(/C=N/NC(=O)c2ccc(=O)n(C)c2)cc1OC`, the inhibition is reported as 3.81% (inactive).
In the case of `CCC(=Nc1ccccc1OC)C1=C(O)CC(c2ccccc2)CC1=O` (stereo not given), the inhibition is reported as 2.58% (inactive).
With `CCC(=NC)C1=C(O)CC(c2ccccc2)CC1=O` (stereo not given) the inhibition was 3.84% (inactive).
In the case of `O=C1c2cccnc2C(=O)N1Cc1ccc(S(=O)(=O)NCc2ccco2)cc1`, the inhibition is reported as 14.4% (inactive).
In the case of `N#C/C(=C\c1ccc(Br)s1)C(=O)N1CCN(c2ccccc2)CC1`, the inhibition is reported as 7.79% (inactive).
In the case of `CN(C)C(CNC(=O)c1ccc2nc[nH]c2c1)c1ccccc1` (stereo not given), the inhibition is reported as 12.7% (inactive).
`NC1=NC(=O)/C(=C/c2cccs2)S1` was tested, and the inhibition was 3.51% (inactive).
For `NC1=NC(=O)/C(=C\c2cccs2)S1`, the inhibition was 16.2% (inactive).
For `COc1cccc(C(=O)CN(C(=O)c2ccc(Cl)c(Cl)c2)N2C(=O)C3CCCCC3C2=O)c1` (stereo not given), the inhibition was 24.4% (inactive).
`COc1ccccc1C(=O)COC(=O)CCCN=C1NS(=O)(=O)c2ccccc21` was tested, and the inhibition was 11.1% (inactive).
`Oc1ccc(Br)cc1-c1cc(-c2ccccc2)n[nH]1` was tested, and the inhibition was 23.6% (inactive).
In the case of `Nc1cc(-c2ccc(Br)cc2)[nH]n1`, the inhibition is reported as 8.97% (inactive).
`O=C1c2ccccc2CC1Sc1nnc(-c2ccccn2)o1` (stereo not given) was tested, and the inhibition was 13.2% (inactive).
For `CCC(Sc1nnnn1-c1ccccc1)C(=O)NC(C)c1ccccc1` (stereo not given), the inhibition was 1.1% (inactive).
For `c1ccc(Nc2ccccc2)cc1`, the inhibition was 12.1% (inactive).
For `Cc1ccc(Nc2ccccc2)cc1`, the inhibition was 9.98% (inactive).
For `CN(Cc1nc(-c2cnccn2)no1)CC(O)c1ccccc1` (stereo not given), the inhibition was 9.11% (inactive).
For `C/C(=N\NC(=O)CSc1nc2ccccc2[nH]1)c1ccncc1`, the inhibition was 5.69% (inactive).
In the case of `COc1cc(/C(C)=N\NC(=O)CSc2nc3ccccc3n2C)ccc1O`, the inhibition is reported as 25.3% (inactive).
With `COc1ccc(/C(C)=N\NC(=O)CSc2nnc(C)s2)cc1` the inhibition was 4.01% (inactive).
With `C/C(=N\NC(=O)CSc1nnc(C)s1)c1ccc(O)cc1` the inhibition was 26.9% (inactive).

Reference: PubChem BioAssay AID1903 (Southern Research Specialized Biocontainment Screening …, 2009)
